Assay results as given in PubChem BioAssay (NCI).
The panel holds about 83,000 compounds, 20% with a hit somewhere; the sample as a whole holds those more often.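 Interpretation: 100, growth as untreated; towards 0, rising growth inhibition; 0, no net growth; 0 to -100, cell death. Compounds scoring below 10 were considered active.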 A number with no mark means an inactive call. Activity calls are given as the source filed them.

What was measured:
Assay in all cases: NCI-60 one-dose screen, 48 h (100 = growth as untreated, 0 = no growth, -100 = all killed)
Details in all cases: 10 µM unless noted
[1] = test system: SR leukemia
[2] = test system: RPMI-8226 leukemia
[3] = test system: OVCAR-8 ovarian
[4] = test system: OVCAR-5 ovarian
[5] = test system: OVCAR-4 ovarian
[6] = test system: SK-OV-3 ovarian
[7] = test system: IGROV1 ovarian
[8] = test system: OVCAR-3 ovarian
[9] = test system: HS 578T breast
[10] = test system: NCI/ADR-RES ovarian

Row | Structure (SMILES) | growth [1] | growth [2] | growth [3] | growth [4] | growth [5] | growth [6] | growth [7] | growth [8] | growth [9] | growth [10]
1 | N#Cc1cccc(CN2CCc3ncn(Cc4ccc(Cl)cc4)c(=O)c3C2)c1 | 36.2% | 22.4% | 24.3% | 23.8% | 16.5% | 22.8% | 44.1% | 21.7% | 35.9% | 14.7%
2 | O=C(Nc1cccc(C(F)(F)F)c1)c1cc(-c2ccc(F)cc2F)ccc1O | 24% | -10.3% (active) | 11.5% | 9.98% (active) | 12.4% | -0.0407% (active) | 10.4% | 9.88% (active) | -5.22% (active) | 4.03% (active)
3 | Cn1cc(-c2nc(N)nnc2-c2c[nH]c3ccccc23)c2cc(Br)ccc21 | 26.7% | 12.9% | 33% | 55.1% | 74.1% | 29.7% | 30.5% | 16.9% | 2.13% (active) | 20.2%
4 | O=c1[nH]c2ccccc2cc1CSc1ccccc1Nc1nccc(-c2ccc(Cl)cc2)n1 | 99.2% | 94.5% | 96.9% | 110% | 86.2% | 112% | 89.6% | 101% | 88.6% | 95.1%
5 | COc1ccc(/C=N/NC(=O)c2cn(C3CC3)c3c(OC)c(N4CC5CCCNC5C4)c(F)cc3c2=O)cc1 (stereo not given) | -3.21% (active) | 64.2% | 94.8% | 97.5% | 87.9% | 102% | 75.3% | 83.1% | 99.1% | 91%
6 | COc1ccc(-c2nc(C(Cl)Cl)nc3cc(-c4ccccc4)nn23)cc1 | 4.09% (active) | 14.9% | -34.3% (active) | -12.9% (active) | -15.3% (active) | -29.7% (active) | 2.02% (active) | -33.9% (active) | -6.94% (active) | 9.82% (active)
7 | CCCn1cnc2c(c1=N)C(c1ccc(Cl)cc1)c1sc3c(CC)cccc3c1O2 (stereo not given) | 24.2% | -5.3% (active) | 20.5% | 29% | 89.1% | 29.7% | 18.4% | 6.2% (active) | 4.18% (active) | 10.4%
8 | C#CCOC(=O)[C@@H]1CCCN1CC#C | 95.5% | 71% | 90.4% | 103% | 91.9% | 97.6% | 67.3% | 87.3% | 74.8% | 85.7%
9 | COC[C@]12CCC(C)(C)C[C@H]1C1=CC[C@@H]3[C@@]4(C)CCCNC(C)(C)[C@@H]4CC[C@@]3(C)[C@]1(C)CC2 | -55% (active) | -34.8% (active) | 52.2% | 5.67% (active) | -18.9% (active) | 75.9% | -54.4% (active) | -46.9% (active) | -44.6% (active) | -88% (active)
10 | O=C(NNc1nc2cc(F)ccc2n2c(CN3CCCC3)ccc12)c1cnccn1 | 4.32% (active) | 20.6% | 13.9% | 33.5% | 14.1% | 16.8% | 13.8% | 4.58% (active) | 68.1% | 0.656% (active)
11 | C=CCN(C)S(=O)(=O)/N=C1\NC(=O)NC1=C(Cl)Cl | -18.7% (active) | 5.23% (active) | 61.2% | -37.5% (active) | 89.1% | 104% | -37.4% (active) | -84.3% (active) | 80.5% | 72.5%
12 | Nc1cc(F)ccc1NC(=O)c1ccc(NC(=O)C/C=C/c2cccnc2)cc1 | 29.3% | 6.2% (active) | 29.9% | 37.2% | 48% | 54.5% | 27.9% | 45.1% | 49% | 51%
13 | CCOC(=O)c1c(NC(=O)c2ccccc2C(F)(F)F)sc2c1CCC(=O)C2 | 24.2% | -6.12% (active) | 37.9% | 21% | 16.7% | 99.7% | 29% | 12.4% | 36.3% | 10.7%
14 | COc1ccc2c(c1)c(-c1cc(N)n3nc(-c4cn(C)c5ccc(OC)cc45)cc3n1)cn2C | -12.2% (active) | -0.83% (active) | 97.9% | 117% | 109% | 134% | 105% | 117% | 110% | 120%
